IL-1B inflam inh – qHTS for Inhibitors of Inflammasome Signaling: IL-1-beta AlphaLISA Primary Screen; THP-1 LPS/ATP IL-1B secretion, AlphaLISA, 16 h; stronger effect = lower value; activity change, % at 57.5 µM; 4.7% of 360,000 active; in the data active means activity change below about -50%; inconclusive means mostly about -30% to -49%
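THP-1 cells pretreated 1 hr with compounds (up to 57.5 uM final), then stimulated with LPS (250 ng/mL final) plus ATP (1.25 mM final); secreted IL-1B measured by AlphaLISA after 16 hr, decreased signal indicating inhibition.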
ATXN2 expr inh – Primary qHTS for Inhibitors of ATXN expression; 0.72% of 360,000 active; Potency, µM (top dose mostly 57 µM), hits mostly inhibitors; HEK-293 ATXN2-luciferase reporter, luminescence, 24 h; further: nearly all actives have a fitted effect of over 55% in size
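ATXN2-luciferase reporter cells (luciferase flanked by upstream and downstream ATXN2 gene portions) were treated 24 h at 37 °C with compounds at up to 57 uM. SteadyGlo luminescence gave expression; GF-AFC fluorescence gave viability.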
USP2a inh – qHTS Assay for Inhibitors of Ubiquitin-specific Protease USP2a Using CHOP2 as the Reporter | AID 463254, 2010 | 0.01% of 330,000 active | USP2 core, Ub-CHOP2 coupled fluorogenic reporter, 485/531 | Potency, µM (titrated, usually from 38.3 µM), usual class: inhibitors
Target sequence (O75604 whole entry, looked up): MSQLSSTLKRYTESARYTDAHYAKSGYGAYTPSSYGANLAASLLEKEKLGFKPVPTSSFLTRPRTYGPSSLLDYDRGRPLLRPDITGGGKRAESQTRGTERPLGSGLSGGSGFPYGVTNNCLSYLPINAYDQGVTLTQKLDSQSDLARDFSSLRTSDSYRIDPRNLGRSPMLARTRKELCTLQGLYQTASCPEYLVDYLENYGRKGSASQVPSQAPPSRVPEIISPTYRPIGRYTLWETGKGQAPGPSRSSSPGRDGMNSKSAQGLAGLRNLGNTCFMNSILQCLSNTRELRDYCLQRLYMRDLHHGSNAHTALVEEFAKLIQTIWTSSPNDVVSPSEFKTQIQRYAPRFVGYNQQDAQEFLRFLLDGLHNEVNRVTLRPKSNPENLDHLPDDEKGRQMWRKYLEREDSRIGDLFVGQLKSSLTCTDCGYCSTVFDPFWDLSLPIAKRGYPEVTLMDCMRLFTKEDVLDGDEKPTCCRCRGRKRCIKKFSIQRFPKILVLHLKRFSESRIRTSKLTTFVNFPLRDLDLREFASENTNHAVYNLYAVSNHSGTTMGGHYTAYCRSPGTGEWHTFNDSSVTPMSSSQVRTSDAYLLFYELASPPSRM
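USP2 core (10nM final) preincubated 30min RT with compound in 20mM Tris-HCl pH 8.0, 2mM CaCl2, 2mM beta-mercaptoethanol, 0.05% CHAPS; 25nM Ub-CHOP2 plus 25nM reporter substrate added, fluorescence (Ex485/Em531) read after 60min.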
USP1-UAF1 inh – Inhibitors of USP1/UAF1: Primary Screen; recombinant USP1/UAF1, Ub-Rhodamine cleavage fluorescence; Potency, µM (top dose mostly 57.1 µM), actives largely listed as inhibitors; 0.23% of 390,000 active; further: nearly all actives have a fitted effect of over 60% in size
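High-throughput fluorogenic screen: 1nM USP1/UAF1 complex, Ub-Rho substrate 150nM final, 50mM HEPES pH 7.8 with 0.5mM EDTA, 0.1 mg/ml BSA, 1mM TCEP and 0.01% Tween-20.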
ATXN viability – Viability Counterscreen for Primary qHTS for Inhibitors of ATXN expression; 0.49% of 400,000 active; S2 cells (HEK-293 line with an ATXN2-luciferase reporter) viability, CellTiter-Fluor protease fluorescence, 24 h; Potency, µM (top dose mostly 56.7 µM), hits mostly cytotoxic; further: nearly all actives have a fitted effect of over 40% in size
Hits are given with their value; n = inactive; u = inconclusive; x = no result shown; ! = repeats disagree; [ ] = another dose, or the depositor's remark. An excerpt weighted towards active compounds, which were near 4.8% of everything screened. Unless noted, the call rests on the fitted dose curve; in most records, active means well fitted curve in the direction sought with a large enough effect; inconclusive means small, poorly fitted or top-dose-only effect, or another doubt; inactive means no such curve, though single readings can be large; an effect the other way counts as inactive or inconclusive.

SMILES	IL-1B inflam inh	ATXN2 expr inh	USP2a inh	USP1-UAF1 inh	ATXN viability
COc1ccc(C2=NN(C(=O)CCC(=O)O)C(c3ccccc3F)C2)cc1 (stereo not given)	n	n	n	n	n
O=C1NN=C(c2ccc(Cl)cc2)CC1c1cccc(Br)c1 (stereo not given)	-51	n	n	n	n
COc1ccc(/C=N/Nc2nc(-c3ccc(C)cc3)c(NC(C)=O)s2)cc1OC	n	n	n	n	n
COc1cccc(-c2coc3c(C)c4oc(=O)c(CCC(=O)O)c(C)c4cc23)c1	-60	n	n	n	n
OC1(c2ccc(Br)cc2)CN(c2ccccc2)C2=[N+]1CCS2 (stereo not given)	n	x	n	n	n
CCc1ccccc1N(C(=O)CNC(=O)c1ccco1)C(C(=O)NC1CCCC1)c1cccnc1 (stereo not given)	n	n	n	n	n
COc1cccc(S(=O)(=O)NCc2ccc(C(=O)Nc3ccc(Cl)c(Cl)c3)cc2)c1	n	n	n	n	n
O=C(NCCSSCCNC(=O)c1ccccc1)c1ccccc1	-67.5	n	x	n	n
CCN1CCc2nc3sc(C(=O)N4CCc5ccccc5C4)c(N)c3cc2C1	-73.1	n	n	n	n
O=C(COc1ccc(-c2ccccc2)cc1)NNC(=O)NC1CCCCC1	n	n	n	n	n
CCN1CCN(S(=O)(=O)c2c(C)[nH]c(C)c2C(=O)N2CCCCC2)CC1	n	n	n	n	n
Cc1ccc2c(c1)c1c3n2CCN(C(=O)CCl)C3CCC1 (stereo not given)	-99	n	n	n	u
COC(=O)Cn1c(C(=O)N(C)C)cc2c1C[C@H]1CN(C(=O)c3ccccc3)[C@@](Cc3ccc(F)cc3)(C(=O)OC)[C@@H]21	n	n	x	x	n
Nc1cc(C(=O)N2CCN(c3ccc([N+](=O)[O-])cc3)CC2)ccc1N1CC2CC(C1)c1cccc(=O)n1C2 (stereo not given)	n	n	n	n	n
COc1ccc(COC(=O)Nc2cc3c(C(F)(F)F)nn(C)c3s2)cc1	n	n	n	n	n
O=C(c1cccc2ccccc12)N1CCN=C1SCc1ccc([N+](=O)[O-])cc1	-64.8	n	n	n	n
COc1cc2c(cc1NC(=O)c1cccc([N+](=O)[O-])c1C)oc1ccccc12	-55.5	n	n	n	n
O=C(NC(c1ccc(-c2ccccc2)cc1)c1cnccn1)C1CCN(Cc2ccc(Cl)c(Cl)c2)CC1 (stereo not given)	n	n	x	x	u
CCn1cc(C(=O)NCCCN2CCCC(C)C2)c(=O)c2cc(S(=O)(=O)N3CCc4ccccc4C3)ccc21 (stereo not given)	-104	u	n	n	n
Cn1c(=O)c2c(-c3ccccc3)n(-c3cc([N+](=O)[O-])ccc3O)cc2n(C)c1=O	n	n	x	n	u
O=C(CCCCN1CCCCC1)c1ccccc1	n	n	x	n	n
CC(C)(c1ccccc1)c1ccc(OCCCN2CCNCC2)cc1	-80.2	n	n	n	u
Cc1ccc(C2=NNC(C(O)C(O)C(O)C(O)CO)S2)cc1 (stereo not given)	n	n	n	n	n
OC(c1ccc(F)cc1)c1ncc(-c2ccc3ccccc3c2)[nH]1 (stereo not given)	n	n	x	x	u
Cc1cc(C(=O)C(C)OC(=O)c2ccc(NC(=O)CC#N)cc2)c(C)n1-c1ccccc1 (stereo not given)	-56.4	u	n	n	n
SMILES	IL-1B inflam inh	ATXN2 expr inh	USP2a inh	USP1-UAF1 inh	ATXN viability
COc1ccc(CCC(=O)Nc2c(-c3ccc(N(C)C)cc3)[nH][nH]c2=O)cc1	n	20µM	x	x	u
CC(=O)c1ccc(N(C(=O)c2csnn2)C(C(=O)NC2CCCC2)c2ccccc2)cc1 (stereo not given)	n	n	n	n	n
COc1cc(Cl)c(C)cc1NC(=O)CCn1c(=O)c2cccn2c2cccnc21	x	x	x	n	x
O=C1/C(=C/c2cccs2)N=C(c2cccs2)N1Nc1ccccc1	-70	n	n	u	n
O=[N+]([O-])/C=C\c1ccc(N2CCOCC2)cc1	-80	u	x	n	u
CCc1ccc(NC2=CC(=O)CC(C)(C)C2)cc1	-56	n	n	n	n
Cc1cc(C)c(C)c(S(=O)(=O)NC2CCN(Cc3ccccc3)CC2)c1C	-73	n[11.3 µM]	n	n	n
O=C(Nc1ccc2c(c1)OCCO2)C1c2ccccc2OCC(=O)N1CCCN1CCOCC1 (stereo not given)	n	n	x	x	n
O=S1OC(c2ccccc2)c2cc(Cl)ccc21 (stereo not given)	-111	n	n	n	n
N=c1n(Cc2ccccc2)c2ccccc2n1CC(O)c1ccco1 (stereo not given)	n	n	n	n	n
Cc1c(Cl)ccc2c(C(=O)NCCN3CCCCC3)cc(-c3ccccn3)nc12	-97	n	n	n	u
CCCCCCCCCCC[N+](C)(C)CC/C=C1/c2ccccc2Sc2ccc(Cl)cc21	-67.0	x	u	n	11.2µM
CC(C)COC(=O)N(C)C[C@@H]1OCc2cnnn2CCCC(=O)N([C@@H](C)CO)C[C@H]1C	n	n	x	n	n
COCC(C)N=C1NN=C(c2c[nH]c3ccccc23)CS1 (stereo not given)	-80	x	n	n	n
CCCCNc1c(-c2ccc(SC3CCCCC3)cc2)nc2ccccn12	-73!	n	n	n	u
COC(=O)CNC(=O)c1cc(-c2ccncc2)nc2c(C)c(Cl)ccc12	-100	n	n	n	n
C#CC[N+](CC)(CC)CC#Cc1ccccc1	n	n	n	n	n
CCCCCc1ccc(OCCCC[n+]2ccc(C)cc2)c(CCCCC)c1	-100	n[11.3 µM]	n	n	u
CCN(CC(=O)Nc1c(F)cccc1F)C(=O)c1cc2ccccc2oc1=O	n	n	n	n	n
O=Nc1nc2ncccn2c1-c1ccccc1	-84	n	x	n	n
COc1ccc(CC(=O)Nc2nc3ccc(F)cc3s2)cc1S(=O)(=O)N1CCOCC1	-59.1	n	n	n	n
Cc1ccc2nc(NC(=O)C3CCN(S(=O)(=O)c4cccs4)CC3)sc2c1	-76.3	u	n	n	n
CCCC(=O)Nc1nnc(SCC(=O)Nc2ccc(OCC)cc2)s1	n	x	x	n	n
CN(C)CCCNc1ncnc2sc(-c3ccccc3)cc12	-76	x	n	n	n
CCCC(=O)N1CCC1(C)C(=O)Nc1ccc(OC(F)F)cc1 (stereo not given)	n	n	x	x	n
CN(C)c1nc(-c2ccccn2)nnc1-c1ccccc1	n	8.91µM	n	n	n

Assay outcomes from PubChem.
